EC50 data for 2 molecules are collected here from PubChem BioAssay AID1245 (Sanford-Burnham Center for Chemical Genomics, 2008).

The EC50 is the concentration that produces a half-maximal response.

This test can be described thus: displacers of FITC-Puma-BH3 from Bcl-B – biochemical, fluorescence polarization, Puma-BH3 peptide, counter-screen for TR3-derived Bcl-B inhibitor project, dose response (AID 1245). Conditions: Bcl-B/FITC-Puma-BH3 fluorescence polarization binding. In general terms: Polarisation of emitted light reports the rotation of a fluorescent probe.

Values without a mark were called inactive. Calls of active or inactive are those of the source. No rule for the calls is given here.

In the case of `Cc1ccc(C)n1-c1ccc(Br)cc1C(=O)O`, the EC50 was 1 µM (active).

Consider `Cc1cc(C)nc(/N=C(/N)Nc2cccc(N)c2)n1`, for which the EC50 was over 25 µM.
